This passage reports growth results from PubChem BioAssay (NCI).

Compounds without any hit were thinned out: in the full panel of roughly 83,000, 20% have a hit.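 Interpretation: 100, growth as untreated; towards 0, rising growth inhibition; 0, no net growth; 0 to -100, cell death. Compounds scoring below 10 were considered active.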 Values without a mark were called inactive. Activity calls are given as the source filed them.

Test systems include DU-145 prostate; K-562 leukemia; MALME-3M melanoma; MDA-MB-231 breast; RXF 393 renal; SF-268 CNS; SF-295 CNS; SF-539 CNS; UACC-257 melanoma; M14 melanoma; HCT-15 colon; SNB-75 CNS; SNB-19 CNS; U251 CNS; SK-MEL-5 melanoma; UACC-62 melanoma; LOX IMVI melanoma; SK-MEL-28 melanoma; PC-3 prostate; HT29 colon.
Common to all, as to assay: NCI-60 one-dose screen, 48 h (100 = growth as untreated, 0 = no growth, -100 = all killed)
What all share (details): 10 µM unless noted

Regarding `CCNc1cc(S(=O)(=O)O)ccc1C`, the growth is 108% in the assay on DU-145 prostate; 102% in the assay with K-562 leukemia; 106% in the assay on MALME-3M melanoma; 102% in the assay on MDA-MB-231 breast; 110% with RXF 393 renal; 113% with SF-268 CNS. The growth in the assay on SF-295 CNS was 101%; in the assay on SF-539 CNS it was 102%; in the assay on UACC-257 melanoma, 83.2%; in the assay with M14 melanoma, 106%; with HCT-15 colon, 105%; in the assay on SNB-75 CNS, 99.4%. The growth in the assay with SNB-19 CNS is 104%; in the assay with U251 CNS it was 98.3%; in the assay on SK-MEL-5 melanoma, 102%; with UACC-62 melanoma, 105%; with LOX IMVI melanoma, 97.2%; in the assay on SK-MEL-28 melanoma, 108%.
With `CCc1c(C)c2cc(-n3c(-c4ccc(OC)cc4)csc3=N)c(O)c(C)c2oc1=O`, the growth is 17.7% in the assay on DU-145 prostate; 5.33% (active) with K-562 leukemia; 15.3% in the assay on MALME-3M melanoma; 13.4% in the assay on MDA-MB-231 breast; 27.8% in the assay with RXF 393 renal; 16.5% in the assay on SF-268 CNS. The growth is 20.8% in the assay on SF-295 CNS; -0.811% (active) in the assay with SF-539 CNS; 60.8% in the assay on UACC-257 melanoma; 9.77% (active) in the assay on M14 melanoma; 9.38% (active) in the assay on HCT-15 colon; -2.92% (active) in the assay with SNB-75 CNS. Besides, the growth was 21.7% in the assay with SNB-19 CNS; 10.8% in the assay with U251 CNS; 12.9% with PC-3 prostate; 4.4% (active) in the assay with SK-MEL-5 melanoma; 2% (active) with UACC-62 melanoma; 5.9% (active) in the assay on LOX IMVI melanoma. Further, the growth in the assay on SK-MEL-28 melanoma is 28.6%.
Turning to `CCN(CC)CCNCC(O)Cc1ccc(OC)cc1` (centres undefined), the growth is 110% with DU-145 prostate; 105% in the assay on K-562 leukemia; 113% in the assay with MALME-3M melanoma; 105% in the assay with MDA-MB-231 breast; 103% with RXF 393 renal; 107% with SF-268 CNS. The growth was 104% with SF-295 CNS; 106% with SF-539 CNS; 86.1% in the assay with UACC-257 melanoma; 104% with M14 melanoma; 112% in the assay on HCT-15 colon; 110% in the assay with SNB-75 CNS. The growth in the assay on SNB-19 CNS is 98.9%; with U251 CNS, 94.5%; in the assay on PC-3 prostate it was 76.2%; in the assay with SK-MEL-5 melanoma, 99.9%; with UACC-62 melanoma, 93.9%; in the assay with LOX IMVI melanoma, 103%. In addition, the growth with SK-MEL-28 melanoma is 116%.
As for `CCC1S/C(=N\N=C(/C)c2ccco2)N(c2ccccc2)C1=O` (centres undefined), the growth in the assay on DU-145 prostate was 123%; with K-562 leukemia it was 120%; in the assay with MALME-3M melanoma it was 79.6%; in the assay with MDA-MB-231 breast it was 118%; with RXF 393 renal it was 103%; with SF-268 CNS it was 100%. For the same compound, the growth with SF-295 CNS is 123%; with SF-539 CNS it was 107%; in the assay on UACC-257 melanoma it was 109%; with M14 melanoma, 138%; with HCT-15 colon, 118%; in the assay with SNB-75 CNS it was 103%. In addition, the growth was 104% in the assay with SNB-19 CNS; 104% in the assay with U251 CNS; 76.6% with PC-3 prostate; 92% in the assay with UACC-62 melanoma; 99.5% with LOX IMVI melanoma; 108% with SK-MEL-28 melanoma.
Regarding `CCOc1ccc(-n2c(-c3cc(OC)c(OC)c(OC)c3)nnc2-c2ccc(OC)cc2N)cc1`, the growth is 57.6% with DU-145 prostate; 70.3% in the assay on K-562 leukemia; 79.7% in the assay with MALME-3M melanoma; 82.7% with MDA-MB-231 breast; 51.9% in the assay on RXF 393 renal; 86.9% with SF-268 CNS. In addition, the growth was 84.8% in the assay with SF-295 CNS; 77.6% in the assay with SF-539 CNS; 57.2% with UACC-257 melanoma; 68.1% in the assay with M14 melanoma; 64.9% in the assay with HCT-15 colon; 52.7% in the assay with HT29 colon. The growth is 76.3% in the assay on SNB-75 CNS; 75.5% in the assay on SNB-19 CNS; 63.3% in the assay on PC-3 prostate; 66.7% in the assay on UACC-62 melanoma; 80.3% with LOX IMVI melanoma; 80.2% with SK-MEL-28 melanoma.
On to `CCc1cccc(C)c1NC(=O)c1sc2nc3c(cc2c1N)CCCCC3`, for which the growth in the assay with DU-145 prostate was 13.2%; in the assay with K-562 leukemia it was 9.14% (active); with MALME-3M melanoma, 47%; in the assay on MDA-MB-231 breast, 35.6%; in the assay on RXF 393 renal it was 11.6%; with SF-268 CNS, 56.5%. The growth in the assay with SF-295 CNS is 27%; in the assay with SF-539 CNS, 11.1%; in the assay with UACC-257 melanoma it was 71.7%; in the assay on M14 melanoma, 3.86% (active); in the assay with HCT-15 colon, 27.5%; in the assay with SNB-75 CNS it was 6.57% (active). Moreover, the growth is 26.8% with SNB-19 CNS; 24.1% with U251 CNS; 35.5% in the assay on PC-3 prostate; 14.2% with SK-MEL-5 melanoma; 30.2% in the assay with UACC-62 melanoma; 45.1% in the assay with LOX IMVI melanoma. Moreover, the growth in the assay with SK-MEL-28 melanoma is 67.6%.
On to `Cc1[nH]n(C(=O)c2ccncc2)c(=O)c1N=Nc1ccc(S(=O)(=O)Nc2ccncn2)cc1`, for which the growth was 126% in the assay with DU-145 prostate; 55.3% in the assay with K-562 leukemia; 124% with MALME-3M melanoma; 103% with MDA-MB-231 breast; 95.5% with SF-268 CNS; 134% with SF-295 CNS. For the same compound, the growth in the assay with SF-539 CNS was 107%; with UACC-257 melanoma, -1.41% (active); in the assay on M14 melanoma, 106%; in the assay with HCT-15 colon, 112%; in the assay with HT29 colon, 109%; in the assay with SNB-75 CNS, 93.9%. In addition, the growth with SNB-19 CNS was 105%; in the assay with U251 CNS it was 105%; in the assay on PC-3 prostate, 100%; in the assay on SK-MEL-5 melanoma, 106%; in the assay with UACC-62 melanoma, 98.8%; in the assay with LOX IMVI melanoma, 93.6%. Besides, the growth with SK-MEL-28 melanoma was 112%.
For the compound `COc1cc(NC(=O)c2cc(OC)c3ccn(C)c3c2)cc2c1C[C@]1(C)CC[C@@H](O)C(C)(C)[C@H]1O2`, the growth was 71.5% in the assay on DU-145 prostate; 20.2% in the assay on K-562 leukemia; 49.9% in the assay on MALME-3M melanoma; 57.7% in the assay with MDA-MB-231 breast; 66.7% in the assay on SF-268 CNS; -39.6% (active) in the assay on SF-295 CNS. The growth is 20.3% in the assay with SF-539 CNS; 62.2% in the assay on UACC-257 melanoma; 23.7% in the assay on M14 melanoma; 58.1% in the assay with HCT-15 colon; 61.7% in the assay on HT29 colon; 42.2% in the assay on SNB-75 CNS. Further, the growth in the assay on SNB-19 CNS is 72.9%; with U251 CNS, 43.1%; in the assay on PC-3 prostate, 41.7%; in the assay with SK-MEL-5 melanoma it was 42%; with UACC-62 melanoma, 53.5%; with LOX IMVI melanoma, 19.9%. The growth in the assay with SK-MEL-28 melanoma was 36.9%.
